L3MBTL1 block: qHTS Assay for the Inhibitors of L3MBTL1; Lethal(3)malignant brain tumor-like protein 1 (Homo sapiens), Q9Y468; AlphaScreen L3MBTL1–H3K9me1 peptide binding; Potency, µM (doses to about 57.1 µM), for inactives: at the highest dose activity, negative = inhibition, usual class: inhibitors; 230,000 compounds, 0.66% hits; AID 485360, 2010; also: % is scaled to controls: 0 for no effect and ±100 for the full control effect; nearly all actives have a fitted effect of over 60% in size
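AlphaScreen proximity signal between nickel-chelate acceptor and streptavidin donor beads (final 10 ug/mL) reports binding of 50 nM L3MBTL1 to 75 nM biotin-H3 K9me1 peptide; complex incubated with compounds 30 min at room temperature; cefsulodin titration as control.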
HP1b binding inh: HTS for Inhibitors of HP1-beta Chromodomain Interactions with Methylated Histone Tails. Chromobox protein homolog 1 (Homo sapiens), P83916. AlphaScreen HP1-beta / biotin-H3K9me3 peptide binding. Potency, µM (titrated, usually from 114 µM), inactives show top-dose activity change, negative = inhibition, hits mostly inhibitors. 390,000 compounds, 0.56% hits; also: nearly all actives have a fitted effect of over 70% in size
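Compound inhibition of the preformed complex between 50 nM HP1-beta and 50 nM biotinylated H3K9me3 peptide was read by AlphaScreen. Buffer was PBS pH 7.4 with 0.01% Tween-20. Incubations ran 30 min at room temperature, with 10 ug/mL donor/acceptor beads.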
G9a inh: qHTS Assay for Inhibitors of Histone Lysine Methyltransferase G9a. 350,000 compounds, 8.8% hits. Potency, µM (top dose mostly 102 µM), for the others: top-dose activity, negative = inhibition, actives largely listed as inhibitors. G9a H3K9 monomethylation, AlphaScreen, 2 h. Histone-lysine N-methyltransferase EHMT2 (Homo sapiens), Q96KQ7; also: % is scaled to controls: 0 for no effect and ±100 for the full control effect; nearly all actives have a fitted effect of over 75% in size
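Chemiluminescent proximity detection of H3K9 monomethylation, read after 10 min bead incubation in the dark. Reaction: 20 nM G9a, 500 nM biotin-H3K9 peptide, 20 uM SAM cofactor, 2 h, room temperature, following 15 min enzyme-compound preincubation.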
GLS inhibitor: qHTS for Inhibitors of Glutaminase (GLS) | GLS enzymatic activity, qHTS titration | Potency, µM (top dose mostly 45.5 µM), without a hit: at the highest dose activity change, negative = inhibition, usual class: inhibitors | 410,000 compounds, 0.21% hits | AID 624170, 2012; also: % is scaled to controls: 0 for no effect and ±100 for the full control effect
Target sequence (O94925 whole entry, looked up): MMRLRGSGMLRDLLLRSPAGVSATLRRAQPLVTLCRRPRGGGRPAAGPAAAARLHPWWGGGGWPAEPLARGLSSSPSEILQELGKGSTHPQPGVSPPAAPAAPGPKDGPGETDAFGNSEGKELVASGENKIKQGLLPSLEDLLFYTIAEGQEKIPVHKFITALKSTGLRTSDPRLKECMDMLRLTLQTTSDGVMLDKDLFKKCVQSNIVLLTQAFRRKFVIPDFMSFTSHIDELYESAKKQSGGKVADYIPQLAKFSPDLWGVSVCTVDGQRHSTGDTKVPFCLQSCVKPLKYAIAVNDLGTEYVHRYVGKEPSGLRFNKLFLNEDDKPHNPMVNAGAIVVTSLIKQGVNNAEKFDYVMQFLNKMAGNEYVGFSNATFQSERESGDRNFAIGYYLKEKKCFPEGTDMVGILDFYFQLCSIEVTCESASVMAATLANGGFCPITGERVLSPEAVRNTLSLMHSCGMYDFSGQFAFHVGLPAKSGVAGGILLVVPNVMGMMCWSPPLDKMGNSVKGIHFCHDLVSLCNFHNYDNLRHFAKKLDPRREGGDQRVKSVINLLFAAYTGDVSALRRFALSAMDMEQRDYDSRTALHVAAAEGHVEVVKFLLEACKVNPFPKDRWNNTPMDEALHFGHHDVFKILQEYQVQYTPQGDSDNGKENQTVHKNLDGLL
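Compounds were pin-transferred onto hKGA, after which L-glutamine (1 mM solution) and a detection mix of glutamate oxidase, HRP and Amplex Red were added. Initial and 30 min RT fluorescence reads were collected.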
JMJD2A Tudor inh: qHTS Assay for Inhibitors of JMJD2A-Tudor Domain; AlphaScreen JMJD2A-Tudor / H3K4me3 peptide binding; Lysine-specific demethylase 4A (Homo sapiens), O75164; 390,000 compounds, 4.4% hits; Potency, µM (top dose mostly 114 µM), for inactives: at the top dose activity change, negative = inhibition, hits mostly inhibitors; also: % is scaled to controls: 0 for no effect and ±100 for the full control effect; nearly all actives have a fitted effect of over 50% in size
BAZ2B block: qHTS Assay for Inhibitors of BAZ2B | Bromodomain adjacent to zinc finger domain protein 2B (Homo sapiens), Q9UIF8 | AlphaScreen BAZ2B-H3K14Ac peptide displacement | 360,000 compounds, 4.4% hits | Potency, µM (titrated, usually from 114 µM), for the others: top-dose activity change, negative = inhibition, actives largely listed as inhibitors; also: % is scaled to controls: 0 for no effect and ±100 for the full control effect; nearly all actives have a fitted effect of over 60% in size
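Compounds, titrated to a top concentration of 110 uM, were incubated 30 min at room temperature with preformed BAZ2B/acetyl-K14 H3 peptide complex (50 nM each). Proximity signal was measured by AlphaScreen after 20 min with beads.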
Active calls of the source: *; ? = inconclusive; . = not tested or not shown; [ ] = dose if it differs, or a comment. Only some compounds are listed: those with a hit (about 10% of all), similar ones and a draw of the others. Calls follow the shape of the dose curve; as a rule, active = well fitted curve in the direction sought with a large enough effect; inconclusive = small, poorly fitted or top-dose-only effect, or another doubt; inactive = no such curve, though single readings can be large; an effect the other way counts as inactive or inconclusive. Potency is read from the fitted curve at half-maximal effect.

SMILES	L3MBTL1 block	HP1b binding inh	G9a inh	GLS inhibitor	JMJD2A Tudor inh	BAZ2B block
COc1ccccc1-c1nnc(C2CCN(S(=O)(=O)c3ccc(CC(C)C)cc3)CC2)o1	.	23%	2%[59 µM]	-11%	-24%	-12%
CCOc1ccc(NC(=O)CSc2nc3ccsc3c(=O)n2CCC(C)C)cc1	.	2%	27%[59 µM]	3%	-21%	-2%
OCC1OC(n2cnc3c(=S)nc[nH]c32)CC1O (stereo unspecified)	.	?	.	-7%	2.8µM*	.
c1cn(CCCNc2ncnc3sc4c(c23)CCC4)cn1	-10%	11%	4%	1%	-23%	13%
CCn1c(SCC(=O)NNC(=O)c2ccc(OC)cc2)nnc1C1CC1	.	5%	19%	-5%	?	10%
COc1ccc2oc(=O)c(C(=O)Nc3ccccc3C)cc2c1	-1%[2.29 µM]	11%	4%[0.501 µM]	-1%	-15%	50µM*
O=C(CSC1=Nc2ccccc2C2=NC(CCC(=O)NC3CCCCC3)C(=O)N12)Nc1cccc(C(F)(F)F)c1 (stereo unspecified)	.	42%	0%[59 µM]	-2%	1%	2%
CCOC(=O)c1cccc(NC(=O)c2ncoc2-c2ccco2)c1	.	37%	9%[59 µM]	-10%	-15%	-9%
CC(=O)N1CCN(CC(=O)Nc2sccc2C#N)CC1	.	-12%	52%	14%	56µM*	-26%
NC(=O)c1cc[n+](CC2=C(C(=O)O)N3C(=O)[C@@H](NC(=O)C(c4ccccc4)S(=O)(=O)[O-])[C@H]3SC2)cc1 (stereo partly specified)	-14%	?	-13%	0.79µM*	1.1µM*	2%
O=C(/C(=C/O)N=Nc1ccccc1Cl)c1ccccc1	?	32µM*	40µM*	?	-26%[11.4 µM]	13µM*
COc1ccc(NC(=O)CN(C)C(=O)c2cc(-c3cccs3)nn2-c2ccccc2)cc1	-15%	5%	50µM*	-3%	-21%	-5%
O=C(Nc1nc(-c2ccccn2)cs1)c1ccc(Cl)s1	?	33%	?	-1%	79µM*	22µM*
COc1cccc(-c2cn3ncsc3n2)c1	.	16%	-25%[59 µM]	-4%	-25%	?
O=C(O)c1cc(-c2ccccc2)nn1CC1CC(c2cccnc2)=NO1 (stereo unspecified)	.	49%	.	-8%	5%	.
Cc1ccccc1OCC(=O)NCC(=O)OC(c1ccccc1)c1ccccc1	.	19%[57 µM]	.	.	-2%[57.1 µM]	.
Cc1ccc(C)c(Nc2nn3c(=O)c4ccc(C(=O)NCc5cccs5)cc4nc3s2)c1	.	0%	-1%[59 µM]	-12%	-16%	-10%
CN(C)CCNc1ccc(CO)c2sc3ccc(O)cc3c(=O)c12	.	71µM*	.	35%	50µM*	.
Cn1cc([N+](=O)[O-])c(C(=O)Nc2ccc(-c3nc4ccccc4[nH]3)cc2)n1	5%	12%	-9%[59 µM]	28%	56µM*	?
N#CC(C#N)=C1C=CC=CN1/C(=C\c1ccco1)C(=O)c1ccc(Br)cc1	-19%	-9%	11µM*	3%	?	?
COC(=O)Cc1n[nH]c(=S)[nH]c1=O	2%	0%	0%[59 µM]	-4%	79µM*	-34%
COc1ccc(CNC(=O)CCc2nc(-c3ccc(C)cc3)no2)c(OC)c1	.	44%	4%[59 µM]	-12%	5%	0%
CC(=O)Nc1ccc(S(=O)(=O)N(Cc2ccccc2)Cc2ccccc2)cc1	.	28%	-2%[59 µM]	3%	-18%	-8%
COc1ccc(NC(=O)c2c(NCc3cccc(F)c3)sc3c2CCC3)c(OC)c1	.	29%	?	1%	-30%	-23%
CCC(C(=O)Nc1ccc(F)cc1F)n1nc(-c2ccccc2)c2c(c1=O)CCCC2 (stereo unspecified)	.	9%	-4%[59 µM]	2%	-20%	-9%
SMILES	L3MBTL1 block	HP1b binding inh	G9a inh	GLS inhibitor	JMJD2A Tudor inh	BAZ2B block
CC(=O)Nc1ccc(NC(=O)CCc2nc3sc4c(c3c(=O)[nH]2)CCCC4)cc1	-6%	22%	16%[0.501 µM]	-5%	-32%	-6%
COc1ccc(NC(=O)COc2ccc(S(=O)(=O)NC3CCCCC3)cc2)c(OC)c1	.	39%	6%[59 µM]	-1%	0%	2%[57.1 µM]
Cc1ccccc1OCCCCn1c(CCNC(=O)C(C)(C)C)nc2ccccc21	.	12%	-3%[59 µM]	-11%	-26%	?
Cc1sc2nc(-c3ccccn3)[nH]c(=O)c2c1-c1ccccc1	-32%	18%	10µM*	-15%	-14%	-3%
Cc1sc2ccccc2[n+]1CCC(C)S(=O)(=O)[O-] (stereo unspecified)	-1%	63%	3%[59 µM]	-6%	-17%	-10%
NS(=O)(=O)c1ccc(N=Nc2c(O)c(C(=O)O)cc3ccccc23)cc1	-25%	?	34%[0.501 µM]	-15%	?	40µM*
COc1ccc(-n2ccn(Cc3ccccc3C)c(=O)c2=O)cc1	.	47%	-4%[59 µM]	0%	2%	-1%
CCn1c(SCC(=O)Nc2cc(OC)ccc2OC)nc2c(c1=O)SCC2	.	-19%	-28%	0%	?	79µM*
CCOC(=O)CCN(c1ccccc1)S(=O)(=O)c1cc(-c2cc(C)no2)ccc1C	.	36%	6%[59 µM]	1%	6%	11%
CCN(CC)S(=O)(=O)c1ccc(N2CCCCC2)c(NC(=O)c2ccncc2)c1	-5%	24%	-8%	7%	-10%	-17%
CC(C)NC(=O)c1ccc2c(c1)nc1n2CCCCC1	.	23%[57 µM]	-20%[59 µM]	-2%	-2%	3%
COc1ccccc1N1CCN(S(=O)(=O)c2c[nH]c(=O)[nH]c2=O)CC1	-9%	40%	20µM*	1%	0%	9%
Cn1c(=O)c(=O)n(C)c2cc(N3CCCC3)c(NC(=O)c3ccc(C(C)(C)C)cc3)cc21	.	2%	11µM*	-5%	-30%	?
COC(=O)c1ccc(-n2nnc(-c3nc(-c4ccc5c(c4)OCO5)no3)c2C)cc1	.	13%	-1%[59 µM]	2%	?	-2%
COc1ccc(CNC(=O)C2CCCN(C(=O)c3cnn(-c4ccc(F)cc4)c3-n3cccc3)C2)cc1 (stereo unspecified)	.	28%	8%[59 µM]	2%	2%	-14%
CC1=C(C(=O)OCc2ccccc2)C(c2ccccc2[N+](=O)[O-])NC(=O)N1C (stereo unspecified)	.	20%	40µM*	0%	-11%	-38%
COc1ccc(OC)c(CNc2ccc([N+](=O)[O-])cc2C)c1	.	?	?	4%	28µM*	?
CC1C(=O)NN=C1C(=O)N/N=C\c1ccc(O)cc1O (stereo unspecified)	28µM*	16%	5%[59 µM]	19%	40µM*	11µM*
